# Reference: PubChem BioAssay AID504333 (National Center for Advancing Translational Sciences (NCATS), 2011)
# The whole screen tested about 360,000 compounds, of which about 16,000 (4.4%) were called active. Not shown: some 9% with an inconclusive outcome. Calls come from the whole dose curve; as a rule, active = well fitted inhibition curve with a large enough effect; inconclusive = small, poorly fitted or top-dose-only effect; inactive = no such curve, though single readings can be large or run the other way. The list comes from a sample in which actives are over-represented; it also holds similar structures and randomly drawn compounds.
# Biological target: Bromodomain adjacent to zinc finger domain protein 2B (Homo sapiens) (UniProt Q9UIF8)
# Sequence (Q9UIF8 whole entry, looked up, the tested form may be a part): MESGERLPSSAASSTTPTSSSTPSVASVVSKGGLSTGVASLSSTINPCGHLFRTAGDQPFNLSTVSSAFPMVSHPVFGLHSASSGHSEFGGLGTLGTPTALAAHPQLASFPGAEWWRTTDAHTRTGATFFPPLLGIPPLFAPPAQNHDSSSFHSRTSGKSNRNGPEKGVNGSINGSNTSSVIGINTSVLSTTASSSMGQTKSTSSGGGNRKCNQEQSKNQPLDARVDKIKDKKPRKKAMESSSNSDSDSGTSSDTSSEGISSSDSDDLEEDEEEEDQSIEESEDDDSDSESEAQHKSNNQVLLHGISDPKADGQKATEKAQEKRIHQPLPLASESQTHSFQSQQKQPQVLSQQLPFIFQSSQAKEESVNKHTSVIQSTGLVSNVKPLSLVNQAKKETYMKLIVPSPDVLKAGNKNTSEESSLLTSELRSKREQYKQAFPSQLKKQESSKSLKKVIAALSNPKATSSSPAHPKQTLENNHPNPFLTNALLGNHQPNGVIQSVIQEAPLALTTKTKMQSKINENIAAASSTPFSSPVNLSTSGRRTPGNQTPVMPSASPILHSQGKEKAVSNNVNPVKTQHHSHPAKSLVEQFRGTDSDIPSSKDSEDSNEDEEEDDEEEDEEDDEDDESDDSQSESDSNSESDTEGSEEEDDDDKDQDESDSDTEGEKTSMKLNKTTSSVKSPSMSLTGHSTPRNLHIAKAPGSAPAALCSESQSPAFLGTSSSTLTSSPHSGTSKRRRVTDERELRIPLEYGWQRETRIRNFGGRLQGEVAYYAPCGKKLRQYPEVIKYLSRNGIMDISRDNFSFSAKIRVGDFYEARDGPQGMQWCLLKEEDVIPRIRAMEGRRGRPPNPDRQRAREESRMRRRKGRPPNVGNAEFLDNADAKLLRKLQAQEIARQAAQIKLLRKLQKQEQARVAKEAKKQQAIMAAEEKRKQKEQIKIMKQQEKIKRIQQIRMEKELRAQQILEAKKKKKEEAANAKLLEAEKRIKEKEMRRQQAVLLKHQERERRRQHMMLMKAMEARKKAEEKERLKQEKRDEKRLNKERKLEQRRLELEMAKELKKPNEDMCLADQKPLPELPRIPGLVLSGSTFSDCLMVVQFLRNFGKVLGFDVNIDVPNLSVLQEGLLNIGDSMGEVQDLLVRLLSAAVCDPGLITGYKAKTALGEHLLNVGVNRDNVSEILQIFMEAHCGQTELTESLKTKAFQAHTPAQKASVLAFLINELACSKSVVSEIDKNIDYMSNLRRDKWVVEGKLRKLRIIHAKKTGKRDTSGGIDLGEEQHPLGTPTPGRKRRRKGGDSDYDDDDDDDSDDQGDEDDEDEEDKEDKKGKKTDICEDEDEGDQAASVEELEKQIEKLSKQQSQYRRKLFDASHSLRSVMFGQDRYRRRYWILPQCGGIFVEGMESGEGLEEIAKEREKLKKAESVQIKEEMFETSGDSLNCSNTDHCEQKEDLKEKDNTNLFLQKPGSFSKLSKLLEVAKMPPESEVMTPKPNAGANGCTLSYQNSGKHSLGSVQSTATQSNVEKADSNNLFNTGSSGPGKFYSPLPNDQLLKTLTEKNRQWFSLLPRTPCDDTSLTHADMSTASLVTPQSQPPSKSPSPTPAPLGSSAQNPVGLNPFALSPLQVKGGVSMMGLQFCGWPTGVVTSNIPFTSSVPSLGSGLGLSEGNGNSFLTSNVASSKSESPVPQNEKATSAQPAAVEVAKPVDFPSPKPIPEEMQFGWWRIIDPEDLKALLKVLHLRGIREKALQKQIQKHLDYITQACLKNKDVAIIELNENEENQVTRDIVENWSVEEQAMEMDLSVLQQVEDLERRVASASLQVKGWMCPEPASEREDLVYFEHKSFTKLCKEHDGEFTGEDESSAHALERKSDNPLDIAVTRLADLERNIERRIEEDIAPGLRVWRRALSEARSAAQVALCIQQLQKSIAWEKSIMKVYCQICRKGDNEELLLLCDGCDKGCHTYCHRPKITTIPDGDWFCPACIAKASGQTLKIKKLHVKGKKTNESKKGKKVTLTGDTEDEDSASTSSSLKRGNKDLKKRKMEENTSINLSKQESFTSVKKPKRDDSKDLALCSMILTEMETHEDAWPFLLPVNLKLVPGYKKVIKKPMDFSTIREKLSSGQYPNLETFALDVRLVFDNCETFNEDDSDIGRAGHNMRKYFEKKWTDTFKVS
# Assay: qHTS Assay for Inhibitors of BAZ2B; note: nearly all actives have a fitted effect of over 60% in size
# Details: AlphaScreen BAZ2B-H3K14Ac peptide displacement; series mostly up to 114 µM; activity change, negative = inhibition: at the top concentration
# Text: BAZ2B (bromodomain adjacent to zinc finger domain, 2B) belongs to a family of ubiquitously expressed bromodomain containing proteins, which biological function has not yet been elucidated. […] The interaction of BAZ2B with ISWI mediated by the BAZ1 motif has recently been described. […] The protocol is based on the AlphaScreen (PerkinElmer) displacement assay developed by NCGC [5], but uses the peptide ligand Biot-H3K14Ac, a high affinity binding partner for BAZ2B, in an AlphaScreen format. Although AlphaScreen has significant advantages with its utility in a variety of epigenetic target assays, the primary screening data provided in this deposition should be used with caution due to the prevalence of screening artifacts. The top compound concentration tested was 110uM in this assay, which increases number of actives and potential artifacts. An AlphaScreen counterscreen is highly recommended to be run against any putative actives to eliminate non-specific artifacts. Alternatively, one can use other AlphaScreen assays in PubChem to filter out promiscuous hits. Eberharter, A. et al. ACF1 improves the effectiveness of nucleosome mobilization by ISWI through PHD-histone contacts. The EMBO journal 23, 4029-4039. 2004. PMID: 15457208 [2] Jones, M.H. et al. A novel family of bromodomain genes. Genomics 63, 40-45. 2000. PMID: 10662543 [3] Yasgar, et al. Compound Management for Quantitative High-Throughput Screening. JALA. 2008 Apr;13(2):79-89. PMID: 18496600 [4] Inglese, et al. Quantitative high-throughput screening: a titration-based approach that efficiently identifies biological activities in large chemical libraries. Proc Natl Acad Sci. 1;103(31):11473-8. 2006. PMID: 16864780 [5] Quinn et al. A chemiluminescence-based method for identification of histone lysine methyltransferase inhibitors. Mol Biosyst 6(5): 782-8. 2010. PMID: 20567762 [6] Baell,Holloway. New substructure filters for removal of pan assay interference compounds (PAINS) from screening libraries and for their exclusion in bioassays. J Med Chem. 53(7):2719-40. 2010. PMID: 20131845 NIH Molecular Libraries Probe Production Network [MLPCN] NIH Chemical Genomics Center [NCGC] Structural Genomics Consortium (SGC) NIH Grant: 5U54 MH084681-02
# To each well of a 1,536w plate, 2ul of BAZ2B protein (final 50nM) and 1ul biotinylated histone peptide acetylated at Lys14 [b-H3(5-23)K14Ac] (final 50nM) were added in 1x PBS buffer, pH 7.4, containing 0.01% Tween-20, using a nanoliter dispenser. Formation of a protein-peptide complex proceeded at room temperature for 30 min. A Kalypsys pin-tool was employed to transfer 23 nL of library compound solution in DMSO to each well. Following a 30 min incubation of the protein-peptide complex with compounds at room temperature, a mixture of 40 ug/mL each streptavidin-coated donor and nickel chelate acceptor AlphaScreen beads (final 10 ug/mL) were added in a 1ul dispense for a final volume of 4ul. A brief centrifugation followed (1000rpm, 1 min) and were then incubated protected from the light for 20 min at room temperature. Plates were read on an EnVision multilabel plate reader using the 1,536 plate HTS AlphaScreen aperture (excitation time 80 ms, measurement time 240 ms).
# % is set by controls: 0 for no effect and ±100 for the full control effect; potency is the fitted concentration of half-maximal effect.
Structure (SMILES),Potency,"activity change, negative = inhibition"
O=c1[nH]c(CN2CC=C(c3ccccc3)CC2)nc2scc(-c3cccs3)c12,,-8.66% (inactive)
O=C1N=c2ccccc2=C/C1=C\c1c(O)[nH]c(=S)[nH]c1=O,,5.91% (inactive)
CCOP(=S)(OCC)C(O)CCCCCn1c(=O)c(F)cn(C2CCCO2)c1=O (centres undefined),,2.17% (inactive)
Cc1cc(=O)oc2c(C)c(OCC(=O)N3CCN(Cc4ccc5c(c4)OCO5)CC3)ccc12,,-18.4% [at 57.1 µM] (inactive)
COc1ccccc1OC(=O)c1ccc(C)c(S(=O)(=O)N2CCOCC2)c1,,-19.5% (inactive)
COc1ccc(-c2nn(CCC#N)cc2C(=O)Nc2ccc(C(C)=O)cc2)cc1,,0.868% (inactive)
Cc1ccc(S(=O)(=O)N(C)c2ccc(C(=O)NCC3(N(C)C)CCCCC3)cc2)cc1,,-7.55% (inactive)
COc1cccc(C(=O)N2C[C@H]3C[C@@H](C2)c2cccc(=O)n2C3)c1,,-20.1% (inactive)
Cc1cc(/C=C2/C(=O)NC(=O)N(Cc3ccco3)C2=O)c(C)n1-c1ccc(C(=O)O)cc1,56.2 µM (active),
CCC(=NCCc1ccccc1)c1c(O)n(C2CCCCC2)c(=O)[nH]c1=O,,-21.4% (inactive)
COC(=O)C1=C(c2ccc(C(C)=O)cc2)C[C@@H]2CC[C@H]1N2C(=O)NCCNC(C)=O,,3.05% (inactive)
C[C@@H]1CC[C@@]2(OC1)O[C@H]1C[C@H]3[C@@H]4CC=C5C[C@@H](O)[C@H](O)C[C@]5(C)C4CC[C@]3(C)[C@H]1[C@@H]2C (some centres undefined),,19.8% (inactive)
COc1ccc(CN2CCN(c3ccccc3F)CC2)c(OC)c1,50.1 µM (active),
COC(=O)C1=C(c2ccc(F)cc2OCc2ccccc2)C[C@@H]2CC[C@H]1N2C(=O)NCc1ccc(Cl)cc1,,3.65% (inactive)
COC(=O)C1=C(c2ccc(F)cc2F)C[C@@H]2CC[C@H]1N2C(=O)NC1CC1,,11.4% (inactive)
CC/C(=N\NC(=O)c1ccccc1O)c1c(O)n(Cc2ccccc2)c(=O)[nH]c1=O,,3.69% (inactive)
CC(C)c1c(CN(C)C(C)Cc2ccccc2)n(C)n(-c2ccccc2)c1=O (centres undefined),,8.31% (inactive)
COc1ccc(C(=O)C2CN(C)CC2C(=O)c2ccc(OC)cc2)cc1 (centres undefined),,2.95% (inactive)
O=C(C1CCN(CC2CCCCC2)CC1)N1CCCC1,70.8 µM (active),
O=C1NC(=O)N(c2ccccc2)C(=O)/C1=C/c1ccc([N+](=O)[O-])s1,35.5 µM (active),
O=C1NC(=O)N(CCc2ccc(F)cc2)C(=O)/C1=C/C=C/c1ccccc1,,7.59% (inactive)
O=c1[nH]c(O)c(C=Nc2cc(F)cc(F)c2)c(=O)[nH]1,,7.43% (inactive)

Structure (SMILES),Potency,"activity change, negative = inhibition"
CC1=CC(=Cc2sc3ccccc3[n+]2C)C=C(C)O1,,-25.3% (inactive)
COC(=O)C1=C(c2ccc(Cl)c(C(F)(F)F)c2)C[C@@H]2CC[C@H]1N2C(=O)NC(C)C,,8.23% (inactive)
O=C(O)CCn1cc(C=C2C(=O)NC(=S)NC2=O)c(-c2cccc(Br)c2)n1,79.4 µM (active),
Cc1ccc(C2CN(C)CC2C(=O)c2ccc(F)cc2)cc1 (centres undefined),,-13% (inactive)
COC(=O)C1=C(c2ccc(Cl)c(C(F)(F)F)c2)C[C@@H]2CC[C@H]1N2C(=O)NC1CC1,,12.5% (inactive)
CC1CCC(N(C)C2CCN(C)CC2)CC1 (centres undefined),,-19.6% (inactive)
CCN(CC)C(=O)Oc1ccc(NC(=O)N2CCOCC2)cc1,,14.1% (inactive)
CC[N+](C)(CC)CCC[n+]1c(-c2ccccc2)c2cc(N)ccc2c2ccc(N)cc21,44.7 µM (active),
CCN(CC)c1ccc([N+](=O)[O-])c2cccnc12,28.2 µM (active),
Cn1c(O)c(C(=Nc2ccc(F)cc2)c2ccccc2)c(=O)n(C)c1=O,,-8.76% (inactive)
Cc1ccccc1NC(=O)COC(=O)c1cc(C)n(C2CC2)c1C,,-3.66% (inactive)
COC(=O)C1=C(c2ccc3ccccc3c2)C[C@@H]2CC[C@H]1N2C(=O)NCCO,,-6.21% (inactive)
CCc1ccc(OCC(=O)N2CCN(CC(=O)Nc3ccccc3Cl)CC2)cc1,,10.2% (inactive)
O=C(O)c1ccccc1NC(=O)C1C2CCC(O2)C1C(=O)O (centres undefined),,0.502% (inactive)
CCCCC(=O)N/N=C/c1c(O)n(-c2ccccc2)c(=O)[nH]c1=O,50.1 µM (active),
CN(C)c1ccc(NC(=O)CN2C3CCCC2CC(NC(=O)c2ccccc2)C3)cc1 (centres undefined),70.8 µM (active),
Cc1ccccc1N1C(=O)NC(=O)/C(=C\c2cc(C)n(C)c2C)C1=O,,-31% (inactive)
Cc1ccc2c(c1)=C/C(=C\c1c(O)[nH]c(=O)[nH]c1=O)C(=O)N=2,,-11.9% (inactive)
O=C1NC(=O)N(Cc2ccco2)C(=O)/C1=C\c1cccn1CCOc1ccccc1,28.2 µM (active),
COc1cc(Cn2c(N)c(C(=O)NCc3ccco3)c3nc4ccccc4nc32)cc(OC)c1OC,,-13.2% (inactive)
c1cc2c(cc1CCNC1CCCCCC1)OCO2,17.8 µM (active),
CN(C)C(=O)Oc1ccc(NC(=O)N2CCOCC2)cc1,,-4.05% (inactive)

Structure (SMILES),Potency,"activity change, negative = inhibition"
O=C1NC(=O)C(C/C=C/c2ccccc2)C(=O)N1,,-5.78% (inactive)
C=CCN1C(=O)C2(C(C(=O)OCC)=C(N)Oc3c2c(=O)oc2ccccc32)c2ccccc21 (centres undefined),,1.37% (inactive)
O=C(OCC1O[C@@H](OC(=O)c2cc(O)c(O)c(O)c2)[C@@H](OC(=O)c2cc(O)c(O)c(O)c2)[C@@H](OC(=O)c2cc(O)c(O)c(O)c2)[C@@H]1OC(=O)c1cc(O)c(O)c(O)c1)c1cc(O)c(O)c(O)c1 (some centres undefined),0.708 µM (active),
COc1cccc(N2C(=O)NC(=O)/C(=C\c3ccc([N+](=O)[O-])s3)C2=O)c1,31.6 µM (active),
CN(C)CC1CCCCC1=O (centres undefined),,-2.32% (inactive)
COCCNC(=O)CN1C2CCC1CC(O)(c1cccnc1)C2 (centres undefined),,-1.47% (inactive)
CC(=O)Nc1ccc(C(=O)C(Cc2ccccc2)N(C)C)cc1 (centres undefined),,-24% (inactive)
Cc1cc(C=C2C(=O)NC(=O)NC2=O)c(C)n1-c1ccncc1,,-23.5% (inactive)
CN1CCc2cc3c(cc2[C@H]1[C@@H]1OC(=O)c2c1ccc1c2OCO1)OCO3,,6.42% (inactive)
CN1CCC(OC(=O)c2cccc(F)c2)CC1,,-1.04% (inactive)
COc1ccccc1NC(=O)N1C[C@@H]2C[C@@H](C1)c1cccc(=O)n1C2,,8.13% (inactive)
O=C(COc1ccc2ccccc2c1)N1CCN(Cc2ccncc2)CC1,,53.5% (inactive)
CCOC(=O)C1(Cc2ccc(Cl)cc2)CCN(C(C)CCn2cccn2)CC1 (centres undefined),,-9.31% (inactive)
O=C(CCC(=O)N1C[C@H]2C[C@@H](C1)c1cccc(=O)n1C2)NCc1ccccc1C(F)(F)F,,9.68% (inactive)
C=CCN(CC=C)C(=O)Nc1ccc(OCC)cc1,,-21.3% (inactive)
COc1cccc(OC)c1C(=O)NC(=S)N1C[C@H]2C[C@H](C1)c1cccc(=O)n1C2,,-5.95% (inactive)
COC(=O)C1=C(c2c(C)noc2C)C[C@@H]2CC[C@H]1N2C(=O)NCc1ccc2c(c1)OCO2,,-0.66% (inactive)
CN(C)CC1Oc2ccccc2OC1(O)c1ccccc1 (centres undefined),,1.99% (inactive)
COC(=O)C1=C(c2cccc(OCc3ccccc3)c2)C[C@@H]2CC[C@H]1N2C(=O)NNCc1ccccc1,,-1.25% (inactive)
C=CCn1c(O)c(/C=N/N2CCOCC2)c(=O)[nH]c1=S,,-10.9% (inactive)
